Screening results: PubChem, National Center for Advancing Translational Sciences (NCATS)
TRHR ag = agonists of human TRH receptor | AID 493084 | 0.18% of 360,000 active | activation, % at 2 µM | TRHR cells, calcium flux fluo-8, FDSS agonist mode | P34981; note: 0% is about no effect
Target sequence (P34981 whole entry, looked up): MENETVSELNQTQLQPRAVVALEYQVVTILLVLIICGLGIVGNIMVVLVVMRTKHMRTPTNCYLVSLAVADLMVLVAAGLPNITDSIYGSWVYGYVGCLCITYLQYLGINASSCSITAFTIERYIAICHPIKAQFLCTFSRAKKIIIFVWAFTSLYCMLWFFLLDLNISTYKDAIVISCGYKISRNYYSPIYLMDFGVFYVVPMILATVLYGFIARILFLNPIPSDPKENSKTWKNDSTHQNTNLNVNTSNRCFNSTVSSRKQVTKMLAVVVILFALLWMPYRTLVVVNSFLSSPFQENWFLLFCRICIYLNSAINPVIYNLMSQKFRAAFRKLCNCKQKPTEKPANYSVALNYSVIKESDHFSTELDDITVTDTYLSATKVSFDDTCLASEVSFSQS
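Agonist-mode FDSS calcium read (Ex 480/Em 530, 1 s cycles) in 1536-well TRHR cells with fluo-8 dye, after 10-cycle baseline and 23 nL compound addition; TRH at EC20 (10 nM final) added afterwards for the enhancer phase.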
D1 agonist = human D1 receptor agonism. AID 504660. P21728. 1% of 360,000 active. activation, % at 2 µM. HEK293 T-REx D1 cells, calcium flux, agonist mode; note: 0% is about no effect
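Inducible HEK293 T-REx D1 cells, force-coupled to calcium signalling, were plated at 4000 cells/well with tetracycline and held overnight at 30 C. After no-wash calcium dye loading, compound-evoked calcium rise over 180 s flagged agonists.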
D1 antagonist = antagonists of human D1 dopamine receptor | P21728 | HEK293 TREx D1 cells, calcium flux, dopamine EC80; active compounds read low | activity change, negative = inhibition, % at 10 µM | 3.2% of 360,000 active; in the data active = activity change below about -30%; note: % is set by controls: 0 for no effect and ±100 for the full control effect
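Inducible Hek293 Trex D1 cells (tetracycline, overnight, 30 C). Calcium dye 30–90 min RT. Antagonist mode: EC80 dopamine added after 180 s compound read.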
D1 PAM = human D1 dopamine receptor positive modulation; P21728; HEK293 TREx D1 cells, calcium flux, dopamine EC20 potentiation; potentiation, % at 10 µM; 0.036% of 360,000 active; in the data active = potentiation above about 30%; note: 0% is about no effect
TRHR enhancer = TRH receptor (human) allosteric enhancement; AID 493056; 0.66% of 360,000 active; TRHR cells, fluo-8 calcium fluorescence, EC20 TRH enhancement; P34981; enhancement, % at 2 µM; in the data active = enhancement above about 30%; note: 0% is about no effect
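Enhancer read-out: after compound pinning and an initial kinetic agonist-mode read, an EC20 of TRH (10 nM final) was injected and fluo-8 calcium signal (Ex 480/Em 530) followed at 1 s/cycle for 100 cycles in TRHR-expressing cells.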
The depositor's hits bear a star; . = not tested or not shown. The list is not random: actives were taken first. Their share in the collection is about 4.7%. Cut-off read from the data, not from the text of the source, unless noted: active = activation above about 30%; inactive = the rest.

SMILES	TRHR ag	D1 agonist	D1 antagonist	D1 PAM	TRHR enhancer
CC(=O)c1cccc(NC(=O)Cn2c(C)c3cnn(-c4ccccc4)c(=O)c3c2C)c1	1	1	8	0	0
CCOC(=O)c1ccccc1NC(=O)N(Cc1ccco1)C1CCN(C(C)=O)CC1	-1	0	0	5	0
Cc1ccc(C)c(-n2cc(-c3ccccc3)nc2SCC(=O)Nc2ccccc2)c1	0	5	-3	1	-6
c1coc(CNC2CCCCC2)c1	0	1	-3	-5	9
COc1ccc(Nc2c3ccccc3nc3ccccc23)cc1	0	19	-95*	-8	0
COc1ccc(N(Cc2cc3cccc(C)c3[nH]c2=O)C(=O)c2cccc(Cl)c2)cc1	1	1	0	1	-2
O=C(CCn1c(=O)sc2ccccc21)NCc1ccc2c(c1)OCO2	-1	-3	-17	-4	-1
O=C(NCc1ccccc1Cl)c1ccc(NC(=O)N2CCCCc3ccccc32)cc1	-1	3	-2	1	6
CCCCCOc1ccc(C(=O)CCC(=O)N2CCCC2)cc1	0	36*	-7	-7	-2
N#C/C(=C\c1cccc(NC(=O)c2ccccc2Cl)c1)C(=O)NCCc1ccccc1	1	4	-19	-5	35*
COc1cc(C2C(=O)N(C3CCCCCC3)CC(=O)N2Cc2ccccc2)ccc1OC(C)C (stereo not drawn)	-1	-2	-13	1	6
Cc1nc(SCC(=O)c2ccc(Cl)cc2)c([N+](=O)[O-])[nH]1	0	2	-40*	-4	3
O=C(CSc1ncn[nH]1)Nc1ccccc1C(=O)O	0	0	8	0	-7
Cc1ccccc1NC(=O)Cn1nnc(C(=O)NCc2cccs2)c1N	0	1	-13	-1	3
O=C(Nc1cccc2cccnc12)c1ccc(Br)cc1	1	8	12	3	-5
O=C(Nc1ccc(C(=O)N2CCN(c3ccccc3)CC2)cc1)c1nsc2ccccc12	0	2	-11	-3	0
COc1ccc(NC(=O)Nc2nnc(SCC(=O)Nc3cccc(C)c3C)s2)cc1	0	7	.	-3	3
CS(=O)(=O)N1CCC(Oc2ccccc2C(=O)N2CCCCC2CO)CC1 (stereo not drawn)	0	0	2	1	-11
Cc1ccc2c(c1)c1c(c(=O)n(-c3cccc(Cl)c3)c(=O)n1CC(=O)c1ccc(Cl)cc1)n2C	-1	7	-1	0	5
CCCCn1c(=N)n(CCCOc2ccc(F)cc2)c2ccccc21	-1	79*	-5	-7	4
O=C(COc1ccc([N+](=O)[O-])cc1)Nc1cccc2cccnc12	-1	3	-2	-4	2
O=C(CN1C(=O)NC2(CCCC2)C1=O)Nc1cc(S(=O)(=O)N2CCOCC2)ccc1OCC(F)(F)F	0	2	-50*	-1	-7
COc1ccccc1NC1CCCCC1NS(=O)(=O)c1ccccc1 (stereo not drawn)	0	0	-11	-3	-1
Cc1cc(/C=C2/NC(=O)N(Cc3ccccc3F)C2=O)c(C)n1-c1ccccn1	0	2	-43*	-3	3
COc1ccc(NC(=O)CSc2nc(O)c(Cc3ccccc3)c(=O)[nH]2)cc1	0	-1	21	-3	32*
SMILES	TRHR ag	D1 agonist	D1 antagonist	D1 PAM	TRHR enhancer
CCOc1ccc(-n2c(CCC(=O)O)ccc2-c2ccc(Br)cc2)cc1	0	6	-7	1	33*
COc1ccc(CCNC(=O)c2c(C)oc3ncn(CC(C)C)c(=O)c23)c(OC)c1	-1	0	-30*	-4	6
O=C(O)COc1ccccc1/C=N/NC(=O)CNC(=O)c1ccco1	0	2	-58*	-3	3
Cc1cc(=O)[nH]c(SCC(=O)Nc2cccc(C(F)(F)F)c2)n1	0	2	-32*	0	-2
O=c1[nH][nH]cc1C=Nc1ccc(Oc2ccccc2)cc1	0	0	-18	-6	-5
COc1cccc(CC(=O)OCC(=O)NC(Cc2ccccc2)C(C)=O)c1 (stereo not drawn)	-1	4	-13	0	-2
OC(CC#CCN1CCOCC1)(c1ccccc1)c1ccccc1	0	-3	-31*	-7	-2
COc1ccc(NC(C)C(=O)N/N=C/c2ccccc2OCc2cccc(Br)c2)cc1 (stereo not drawn)	0	4	-10	-1	34*
Cc1ccc2c(=O)cc(C(=O)Nc3c(C)n(C)n(-c4ccccc4)c3=O)oc2c1C	0	-1	1	5	-6
C=CCN(CC(=O)NCc1ccc(F)cc1)C(=O)c1csnn1	0	4	-35*	9	0
COC(=O)c1oc2ccccc2c1NC(=O)c1ccccc1O	-1	14	-43*	-6	9
O=C(CN1CCN(c2ccc([N+](=O)[O-])cc2)CC1)Nc1nccs1	0	8	-32*	7	-1
CCC1(c2ccc(F)cc2)NC(=O)N(CC(=O)N2CCc3ccccc32)C1=O (stereo not drawn)	5	58*	-15	.	-3
CC(=O)CSc1nnc2cc(C)c3cc(C)cc(C)c3n12	0	-2	7	2	9
O=C(NCCc1ccccc1)c1cc(Sc2cccc(Cl)c2)nc2ccccc12	2	12	-43*	-1	-5
COc1cccc(/C=C/C(=O)OCC(=O)Nc2ccccc2Sc2ccccc2)c1	3	25	-4	0	4
COc1cc2c(c(O)c1OC)-c1c(cc(OC)c(OC)c1OC)C[C@@H](C)[C@@H](C)C2	1	3	-40*	-2	-3
Cc1occc1C(=O)Nc1nnc(C(F)(F)F)s1	2	9	-30*	1	-10
COc1ccc(-c2noc(-c3ccc(NCc4ccc(C)cc4)c([N+](=O)[O-])c3)n2)cc1OC	1	7	-68*	1	-2
CCSc1ncc(/C=N/Nc2ccc([N+](=O)[O-])cc2)n1C	23	37*	-5	-4	4
Cc1ccccc1-n1c(C)cc(/C=N/Nc2ccc([N+](=O)[O-])cn2)c1C	5	12	-4	-4	0
COc1cc(C(=O)Nc2ccc3nc(SCc4ccccc4)sc3c2)cc(OC)c1OC	0	3	0	2	3
CCC(C)n1c(=O)c2sccc2n2c(CCCC(=O)Nc3ccc(F)cc3)nnc12 (stereo not drawn)	0	3	-13	-2	-2
COc1cc(C)ccc1OCCSc1nc2ccc(NC(C)=O)cc2s1	-2	1	0	2	-3
O=C(NCn1ccc(=O)[nH]c1=S)c1ccccc1	0	0	-46*	4	4
